# Data published in PubChem BioAssay (NCATS).
# Where “and” joins values, the source holds several entries; their conditions need not be identical. Equal entries are not always repeated. Unmarked numbers belong to inactive results. Records with an inconclusive call do not appear. Where a call stands in place of a potency, no number is given. Calls of active or inactive are those of the source. Unless noted, calls follow the shape of the dose curve; as a rule, active = well fitted curve in the direction sought with a large enough effect; inconclusive = small, poorly fitted or top-dose-only effect, or another doubt; inactive = no such curve, though single readings can be large; an effect the other way counts as inactive or inconclusive.
# Legend:
# [1] = Cell Viability - NIH 3T3 (AID 541); conditions: NIH 3T3 cell viability, qHTS; activity change, negative = cytotoxicity: at 92.2 µM (top of the series);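 also: cells exposed to compound for 40 hours; nearly all actives have a fitted effect of over 25% in size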
# Summary of the method: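 qHTS format; 40 hr compound exposure, 37 °C; CellTiter-Glo luminescence (cellular ATP) read-out after 20 min at RT. Decrease in ATP = cytotoxicity; AC50 from standard Hill fit.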
# [2] = Cell Viability - Mesenchymal (AID 546);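 also: cells exposed to compound for 40 hours before reading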
# Summary of the method: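 In this qHTS cytotoxicity format, glomerulus-derived human mesenchymal kidney cells received compound for 40 hr, then luciferase-based ATP quantitation. Concentration-response data were fitted with the Hill equation.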
# [3] = Cellular Toxicity (caspase-3) MRC-5 (AID 659)
# Summary of the method: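 Apoptosis readout in MRC-5 cells: luciferase light generated after caspase 3/7 cleaves a peptide-aminoluciferin substrate, measured post 16 hr compound incubation at 37 °C.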
# [4] = Cellular Toxicity (caspase-3) Hek293 (AID 664); conditions: HEK293 caspase-3 activation, DMSO = 0%, 100 µM tamoxifen = 100%; at 92.2 µM (top of the series);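 also: cells exposed to compound for 16 h at 37 °C before readout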
# Summary of the method: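 Luminescent Caspase-Glo 3/7 readout (aminoluciferin release) in HEK293 cells after 16 h compound treatment, 37 °C. Normalization: DMSO = basal, 100 uM tamoxifen = 100% stimulation. Concentration-response fitted with standard Hill equation for AC50.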
# [5] = molecular target: Cytochrome P450 3A4 (Homo sapiens) (UniProt P08684); assay: qHTS Assay for Inhibitors and Substrates of Cytochrome P450 3A4 (AID 884); also: nearly all actives have a fitted effect of over 50% in size; also: potency is read from the fitted curve at half-maximal effect
# Sequence of Cytochrome P450 3A4 (Homo sapiens) (P08684 whole entry, looked up): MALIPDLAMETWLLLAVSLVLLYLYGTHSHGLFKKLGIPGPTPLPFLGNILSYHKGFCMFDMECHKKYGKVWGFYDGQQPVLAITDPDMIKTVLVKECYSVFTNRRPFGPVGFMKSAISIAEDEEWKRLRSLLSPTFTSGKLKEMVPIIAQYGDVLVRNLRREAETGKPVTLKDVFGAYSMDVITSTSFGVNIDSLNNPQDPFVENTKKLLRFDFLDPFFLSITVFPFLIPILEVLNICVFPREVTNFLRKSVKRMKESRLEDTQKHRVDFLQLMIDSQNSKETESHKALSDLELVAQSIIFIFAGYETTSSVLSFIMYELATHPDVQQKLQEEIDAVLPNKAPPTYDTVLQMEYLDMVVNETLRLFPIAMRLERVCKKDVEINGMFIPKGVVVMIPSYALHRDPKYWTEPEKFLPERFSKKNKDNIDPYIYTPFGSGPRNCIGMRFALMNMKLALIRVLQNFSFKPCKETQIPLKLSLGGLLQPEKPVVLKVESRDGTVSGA
# Summary of the method: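 Luminescent readout of luciferin produced by CYP3A4 (20 nM) dealkylation of Luciferin-PPXE, 25 uM (its KM). NADPH-driven reaction ran 60 min at RT after 10 min compound preincubation; data scaled to 57 uM ketoconazole as 100% inhibition.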
# [6] = MultiTox-Fluor Cytotoxicity Assay - LYMP1-002 - Live Cells (AID 955)
# Summary of the method: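 LYMP1-002 lymphoblastoid cells; 2500 cells/well; 16 hr compound exposure, 37 C; MultiTox-Fluor reagent 60 min RT; live-cell fluorescence Ex/Em=405/510; qHTS concentration-response, Hill-equation AC50; tetraoctylammonium bromide positive control.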
# [7] = MultiTox-Fluor Cytotoxicity Assay - LYMP1-002 - Dead Cells (AID 960); also: nearly all actives have a fitted effect of over 60% in size
# Summary of the method: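 Readout: fluorescence at 485/520 from cell-impermeant bis-AAF-R110 cleaved by proteases leaking from damaged cells. LYMP1-002 lymphoblastoid line, 16 hr compound treatment at 37 C, concentration-response in qHTS format; Hill-equation AC50 values.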
# [8] = Cell Viability - LYMP2-003 (AID 965);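 also: cells exposed to compounds for 24 h before reading; nearly all actives have a fitted effect of over 50% in size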
# Summary of the method: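 Human lymphoblastoid LYMP2-003 cells, 2500/well, exposed to compounds for 24 h at 37 C in complete medium. Viability read as intracellular ATP by CellTiter-Glo luminescence; AC50 from Hill-equation fits of qHTS concentration-response data.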
# [9] = Cell Viability - LYMP2-017 (AID 972); also: nearly all actives have a fitted effect of over 55% in size
# Summary of the method: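 Luminescent ATP read-out (CellTiter-Glo, 30 min RT) reports viable cell number. Cells: human lymphoblastoid line, 2500 per well, 5 hr preincubation, 24 hr compound exposure at 37 C. AC50 is derived from qHTS concentration-response data using the standard Hill model.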
# [10] = Cell Viability - LYMP2-021 (AID 974);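 also: compound exposure lasts 24 hours at 37 °C; nearly all actives have a fitted effect of over 55% in size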
# Summary of the method: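 ATP luminescence (CellTiter-Glo, 30 min RT) after 24 h compound exposure at 37 C; 2500 human lymphoblastoid cells/well, 5 h settle beforehand. Cytotoxicity = concentration-dependent ATP drop, AC50 by Hill fit.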
# [11] = Cell Viability - LYMP2-016 (AID 984); also: nearly all actives have a fitted effect of over 55% in size
# Summary of the method: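 Human lymphoblastoid LYMP2-016 cells, 2500 per well, treated with compounds for 24 h at 37 C. Viability read as intracellular ATP by CellTiter-Glo luminescence after 30 min at room temperature; AC50 from Hill fits of concentration-response.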
# [12] = Cell Viability - LYMP1-002 - Assay at 24 hr (AID 993)
# Summary of the method: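 CellTiter-Glo luminescence (intracellular ATP) after 24 h compound exposure, 37 C, in LYMP1-002 human lymphoblastoid cells; decreased ATP taken as cytotoxicity. AC50 from standard Hill fit of concentration-response curves.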
# [13] = molecular target: Vitamin D3 receptor (Homo sapiens) (UniProt P11473); assay: qHTS assay for small molecule agonists of vitamin D receptor signaling (AID 588543; calls by dose curve)
# Sequence of Vitamin D3 receptor (Homo sapiens) (P11473 whole entry, looked up): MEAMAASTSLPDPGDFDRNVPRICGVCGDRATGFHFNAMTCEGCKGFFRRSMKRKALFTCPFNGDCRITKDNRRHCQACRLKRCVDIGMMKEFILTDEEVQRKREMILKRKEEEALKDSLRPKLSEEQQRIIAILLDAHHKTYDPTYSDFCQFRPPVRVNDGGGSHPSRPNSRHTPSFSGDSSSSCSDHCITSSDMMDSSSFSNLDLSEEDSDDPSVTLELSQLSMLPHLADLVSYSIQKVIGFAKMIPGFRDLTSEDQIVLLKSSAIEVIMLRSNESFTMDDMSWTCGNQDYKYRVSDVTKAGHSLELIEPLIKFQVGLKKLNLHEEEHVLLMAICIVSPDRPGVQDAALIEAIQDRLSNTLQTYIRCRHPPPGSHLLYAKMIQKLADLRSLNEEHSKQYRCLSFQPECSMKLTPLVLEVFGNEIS
# Summary of the method: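 VDR-UAS-bla HEK293T cells, 2000/well, 2% charcoal-stripped FBS; compound titration 16 h at 37 C; CCF4 beta-lactamase ratio read. Normalized to 50 nM 1-alpha,25-dihydroxyvitamin D3 (100%) and DMSO; Hill fit gives EC50, efficacy.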
# [14] = qHTS assay for small molecule disruptors of the mitochondrial membrane potential - 5 hr assay (AID 651755; calls by dose curve; also: nearly all actives have a fitted effect of over 40% in size)
# Summary of the method: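 Seed HepG2 overnight, add compound, incubate 5 hr at 37C and 5% CO2, stain 30 min with Mito-MPS, then measure monomer (490/535 nm) and aggregate (540/590 nm) fluorescence.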
# [15] = molecular target: Tumor necrosis factor (Homo sapiens) (UniProt P01375); assay: qHTS assay to identify small molecules that stimulate Tumor Necrosis Factor-alpha (TNF-alpha) secretion (AID 651757; active = well fitted curve in the direction sought with a large enough effect in the signal ratio; the % refers to the signal ratio)
# Sequence of Tumor necrosis factor (Homo sapiens) (P01375 whole entry, looked up): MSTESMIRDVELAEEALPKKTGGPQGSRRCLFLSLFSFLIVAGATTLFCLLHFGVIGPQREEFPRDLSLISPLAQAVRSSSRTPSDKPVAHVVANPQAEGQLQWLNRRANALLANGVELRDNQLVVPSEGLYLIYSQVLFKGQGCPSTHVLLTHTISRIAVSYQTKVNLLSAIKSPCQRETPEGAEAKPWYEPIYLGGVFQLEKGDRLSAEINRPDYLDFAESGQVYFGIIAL
# Summary of the method: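 THP-1 cells, 3000/well; compound 17 hrs, 37 C; add cryptate/XL665 anti-TNF-alpha antibody pair; 3 hr RT; TR-FRET (HTRF) read of secreted TNF-alpha. Quantitative HTS format.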
# [16] = molecular target: Nuclear receptor ROR-gamma (Homo sapiens) (UniProt P51449); assay: qHTS assay for small molecule antagonists of the retinoid-related orphan receptor gamma (ROR-gamma) signaling pathway (AID 651802);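 also: CHO cells with doxycycline-induced ROR-gamma expression; luciferase reporter luminescence driven by ROR response element; nearly all actives have a fitted effect of over 60% in size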
# Sequence of Nuclear receptor ROR-gamma (Homo sapiens) (P51449 whole entry, looked up): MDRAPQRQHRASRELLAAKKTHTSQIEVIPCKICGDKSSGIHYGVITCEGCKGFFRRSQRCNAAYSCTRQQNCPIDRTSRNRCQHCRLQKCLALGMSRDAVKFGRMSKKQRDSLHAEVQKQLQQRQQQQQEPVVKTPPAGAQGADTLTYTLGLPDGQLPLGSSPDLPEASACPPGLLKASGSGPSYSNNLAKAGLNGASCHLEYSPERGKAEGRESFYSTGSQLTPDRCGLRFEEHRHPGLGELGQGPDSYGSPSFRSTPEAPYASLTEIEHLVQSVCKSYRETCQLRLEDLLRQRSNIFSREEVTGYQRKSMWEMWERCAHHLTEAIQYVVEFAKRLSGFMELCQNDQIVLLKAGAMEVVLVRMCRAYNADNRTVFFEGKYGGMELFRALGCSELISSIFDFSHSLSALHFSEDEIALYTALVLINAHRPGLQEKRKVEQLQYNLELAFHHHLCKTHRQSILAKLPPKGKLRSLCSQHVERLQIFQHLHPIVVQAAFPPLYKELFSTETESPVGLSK
# Summary of the method: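 Luciferase read-out: ONE-Glo luminescence after 30 min at room temperature, following 16hr doxycycline induction at 37C, 5% CO2 of CHO cells with TET-inducible ROR and RORE-LUC reporter; decreased luminescence = reduced reporter activity.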
# [17] = qHTS assay for small molecule agonists of the antioxidant response element (ARE) signaling pathway measured by Nrf2-dependant transcriptional activity - cell viability counter screen (AID 720653; active = well fitted curve in the direction sought with a large enough effect in the repeat runs; an effect the other way counts as inactive or inconclusive); conditions: ARE-bla HepG2 viability, CellTiter-Glo ATP luminescence, 16 h; stronger effect = lower value
# Summary of the method: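 ARE-bla HepG2 cells (2,000/well) rested 5 hrs at 37C/5% CO2, then exposed to compounds in DMSO for 16 hrs. Viability was read in the same wells as intracellular ATP by luminescence, 30 min at room temperature after reagent addition.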
# [18] = molecular target: Nuclear receptor subfamily 1 group I member 2 (Rattus norvegicus) (UniProt Q9R1A7); assay: qHTS assay for small molecule activators of the rat pregnane X receptor (rPXR) signaling pathway (AID 651751; call rule not given here); conditions: rPXR reporter cells, luciferase (One-Glo), 24 h
# Sequence of Nuclear receptor subfamily 1 group I member 2 (Rattus norvegicus) (Q9R1A7 whole entry, looked up): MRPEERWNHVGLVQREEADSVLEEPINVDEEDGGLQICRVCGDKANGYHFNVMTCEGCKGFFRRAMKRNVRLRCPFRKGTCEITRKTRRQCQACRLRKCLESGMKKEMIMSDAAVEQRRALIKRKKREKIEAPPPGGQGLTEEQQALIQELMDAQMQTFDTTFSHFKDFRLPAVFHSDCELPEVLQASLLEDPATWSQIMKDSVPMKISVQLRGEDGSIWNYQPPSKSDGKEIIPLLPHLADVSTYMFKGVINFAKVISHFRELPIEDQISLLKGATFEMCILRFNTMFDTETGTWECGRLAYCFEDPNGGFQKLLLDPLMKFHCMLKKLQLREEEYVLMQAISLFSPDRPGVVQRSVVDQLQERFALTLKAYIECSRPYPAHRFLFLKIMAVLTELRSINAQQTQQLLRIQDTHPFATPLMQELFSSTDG
# [19] = qHTS assay for small molecule activators of the human pregnane X receptor (PXR) signaling pathway (AID 720659; call rule not given here)
# [20] = molecular target: Mitogen-activated protein kinase 10 (Mus musculus) (UniProt Q61831); assay: JNK3 AlphaScreen Assay (AID 530; active = well fitted curve in either direction with a large enough effect, not every such curve was filed as active;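 also: kinase came from lysate of stimulated human HepG2 cells; signal reports phosphorylation of biotinylated GST-cJun 1-79 at Ser73 with 10 µM ATP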)
# Summary of the method: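 Biotinylated GST-cJun(1-79) served as substrate for JNK3 in HepG2 lysates stimulated with IL-1beta and TNF-alpha. ATP was 10 uM final, pH 7.6. Ser73 phosphorylation was quantified by AlphaScreen (680 nm excitation).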
compound,measurement,setting,value
N#CCCCCC#N,Potency,[1],inactive
same,Potency,[2],inactive
same,outcome,[3],inactive
same,caspase-3 activation,[4],0.323%
same,Potency,[5],inactive
same,outcome,[6],inactive
same,Potency,[7],inactive
same,Potency,[8],inactive
same,Potency,[9],inactive
same,Potency,[10],inactive
same,Potency,[11],inactive
same,Potency,[12],inactive
same,outcome,[13],inactive
same,Potency,[14],inactive
same,outcome,[15],inactive
same,Potency,[16],inactive
same,max response,[17],5.3%
same,max response,[18],9.56%
same,outcome,[19],inactive
COc1cc(-c2ccc(N)c(OC)c2)ccc1N,outcome,[3],inactive
same,caspase-3 activation,[4],-1.4%
same,Potency,[5],12.6 µM (active)
same,outcome,[6],inactive
same,Potency,[7],inactive
same,Potency,[8],inactive
same,Potency,[9],inactive
same,Potency,[10],inactive
same,Potency,[11],inactive
same,Potency,[12],inactive
same,outcome,[13],inactive
same,Potency,[16],inactive
same,max response,[17],19% and 0.28% and -8.23%
same,max response,[18],3.75% and 3.76% and 11%
N#C/C(N)=C(/N)C#N,Potency,[1],inactive
same,Potency,[2],inactive
same,outcome,[3],inactive
same,caspase-3 activation,[4],-2.4%
same,Potency,[5],inactive
same,outcome,[6],inactive
same,Potency,[7],inactive
same,Potency,[8],inactive
same,Potency,[9],inactive
same,Potency,[10],inactive
same,Potency,[11],inactive
same,Potency,[12],inactive
same,outcome,[13],inactive
same,Potency,[14],inactive
same,outcome,[15],inactive
same,Potency,[16],inactive
same,max response,[17],-10.7%
same,max response,[18],-1.96%
same,outcome,[19],inactive
ClCc1ccccn1,Potency,[1],inactive
same,outcome,[3],inactive
same,caspase-3 activation,[4],0.273%
same,Potency,[5],inactive
same,outcome,[6],inactive
same,Potency,[7],inactive
same,Potency,[8],inactive
same,Potency,[9],inactive
same,Potency,[10],inactive
same,Potency,[11],inactive
same,Potency,[12],inactive
same,outcome,[13],inactive
same,Potency,[14],inactive
same,outcome,[15],inactive
same,Potency,[16],inactive
same,max response,[17],-0.496% and -9.53%
same,max response,[18],2.99% and 8.15%
same,outcome,[19],inactive
Cc1cc(Cl)ccc1O,Potency,[20],inactive
same,Potency,[1],inactive
same,Potency,[2],inactive
same,outcome,[3],inactive
same,caspase-3 activation,[4],0.112%
same,Potency,[5],inactive
same,outcome,[6],inactive
same,Potency,[7],inactive
same,Potency,[8],inactive
same,Potency,[9],inactive
same,Potency,[10],inactive
same,outcome,[13],inactive
same,Potency,[14],inactive
same,outcome,[15],inactive
same,max response,[17],10.4%
same,max response,[18],-0.864%
same,outcome,[19],inactive
COc1c(C(C)(C)C)cc([N+](=O)[O-])c(C)c1[N+](=O)[O-],Potency,[1],inactive
same,Potency,[2],inactive
same,Potency,[5],inactive
same,outcome,[6],inactive
same,Potency,[7],inactive
same,Potency,[8],inactive
same,Potency,[9],inactive
same,Potency,[11],inactive
same,Potency,[12],inactive
same,outcome,[13],inactive
same,Potency,[14],inactive
same,outcome,[15],inactive
same,Potency,[16],inactive
same,max response,[17],4.77%
same,max response,[18],5.88%
same,outcome,[19],inactive
Cc1cc(-c2cc(C)c(N)c(C)c2)cc(C)c1N,Potency,[1],inactive
same,Potency,[2],inactive
same,outcome,[3],inactive
same,caspase-3 activation,[4],-0.121%
same,Potency,[5],25.1 µM (active)
same,outcome,[6],inactive
same,Potency,[9],inactive
same,Potency,[10],inactive
same,Potency,[11],inactive
same,Potency,[12],inactive
same,outcome,[13],inactive
same,Potency,[14],inactive
same,Potency,[16],inactive
same,max response,[17],-5.77%
same,max response,[18],14.1%
same,outcome,[19],inactive
O=[N+]([O-])c1ccc(Cl)c(Cl)c1Cl,Potency,[20],inactive
same,"activity change, negative = cytotoxicity",[1],-117% (active)
same,Potency,[2],inactive
same,outcome,[3],inactive
same,caspase-3 activation,[4],-0.669%
same,Potency,[5],inactive
same,outcome,[6],inactive
same,Potency,[7],inactive
same,Potency,[8],inactive
same,Potency,[9],inactive
same,Potency,[10],inactive
same,Potency,[11],inactive
same,outcome,[13],inactive
same,Potency,[14],inactive
same,outcome,[15],inactive
same,Potency,[16],inactive
same,max response,[17],-7.85%
same,max response,[18],-4.87%
same,outcome,[19],inactive
